Values joined by “and” are separate entries in the source; they are usually repeats but may differ in a detail not shown here. Equal entries are not always repeated. Compounds without any hit were thinned out: in the full panel of roughly 83,000, 20% have a hit.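 In brief: 96-well plates, 48 h treatment, single concentration, percent growth endpoint.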 Active and inactive are the calls of the source. The calls were made as follows: active = growth percent below 10; inactive = the rest.
Experiments:
Test in all cases: NCI-60 one-dose screen, 48 h (100 = growth as untreated, 0 = no growth, -100 = all killed)
HCT-15 colon = conditions: 10 µM unless noted
HT29 colon = tested on: HT29 colon
PC-3 prostate = tested on: PC-3 prostate
SK-MEL-5 melanoma = tested on: SK-MEL-5 melanoma
UACC-62 melanoma = tested on: UACC-62 melanoma
LOX IMVI melanoma = conditions: 10 µM unless noted
SK-MEL-28 melanoma = tested on: SK-MEL-28 melanoma
SK-MEL-2 melanoma = tested on: SK-MEL-2 melanoma
EKVX NSCLC = tested on: EKVX NSCLC
SN12C renal = tested on: SN12C renal
UO-31 renal = tested on: UO-31 renal
TK-10 renal = tested on: TK-10 renal
ACHN renal = tested on: ACHN renal
CAKI-1 renal = tested on: CAKI-1 renal
A498 renal = tested on: A498 renal
CCRF-CEM leukemia = tested on: CCRF-CEM leukemia
MOLT-4 leukemia = tested on: MOLT-4 leukemia
SNB-75 CNS = tested on: SNB-75 CNS
SNB-19 CNS = tested on: SNB-19 CNS
U251 CNS = tested on: U251 CNS

Measured: growth

CN1CCN(CCC=C2c3ccccc3Sc3ccc(S(=O)(=O)N(C)C)cc32)CC1
active: HT29 colon; 10 µM unless noted 4.86% and 4.22% | UACC-62 melanoma; 10 µM unless noted -42.7% | SK-MEL-28 melanoma; 10 µM unless noted -54.1% and -73.3%
inactive: HCT-15 colon 46.4% and 59.2% | PC-3 prostate; 10 µM unless noted 52.7% and 61.6% | SK-MEL-5 melanoma; 10 µM unless noted 26.4% and 69.1% | LOX IMVI melanoma 15.9% and 40.7% | SK-MEL-2 melanoma; 10 µM unless noted 68.5% and 53.7% | EKVX NSCLC; 10 µM unless noted 80.1% and 84.8% | SN12C renal; 10 µM unless noted 56.9% and 76.4% | UO-31 renal; 10 µM unless noted 36.7% and 56.9% | TK-10 renal; 10 µM unless noted 70.5% and 87.2% | ACHN renal; 10 µM unless noted 65.8% and 73.1% | CAKI-1 renal; 10 µM unless noted 48.5% and 94.9% | A498 renal; 10 µM unless noted 73.5% and 62.1% | CCRF-CEM leukemia; 10 µM unless noted 54.2% and 31.6% | MOLT-4 leukemia; 10 µM unless noted 46.3% and 28.2%

CCc1ccccc1-n1c(N)c(C#N)c(-c2ccc(OC)c(OC)c2)c(C#N)c1=O
inactive: HT29 colon; 10 µM 110% | HT29 colon; 100 µM 102% | SNB-75 CNS; 10 µM 98% | SNB-19 CNS; 10 µM 104% | SNB-19 CNS; 100 µM 10.5% | U251 CNS; 10 µM 101% | PC-3 prostate; 10 µM 110% | PC-3 prostate; 100 µM 14.2% | SK-MEL-5 melanoma; 10 µM 113% | SK-MEL-5 melanoma; 100 µM 67.1% | UACC-62 melanoma; 10 µM 105% | UACC-62 melanoma; 100 µM 35% | SK-MEL-28 melanoma; 10 µM 124% | SK-MEL-28 melanoma; 100 µM 54% | SK-MEL-2 melanoma; 10 µM 108% | SK-MEL-2 melanoma; 100 µM 38% | EKVX NSCLC; 10 µM 106% | EKVX NSCLC; 100 µM 29.1% | SN12C renal; 10 µM 109% | SN12C renal; 100 µM 19.8% | UO-31 renal; 10 µM 85.2% | UO-31 renal; 100 µM 37.1% | TK-10 renal; 10 µM 114% | ACHN renal; 10 µM 95.8% | ACHN renal; 100 µM 16.1% | CAKI-1 renal; 10 µM 97.5% | CAKI-1 renal; 100 µM 50.3% | A498 renal; 10 µM 120% | A498 renal; 100 µM 42.6% | CCRF-CEM leukemia; 10 µM 112% | CCRF-CEM leukemia; 100 µM 101% | MOLT-4 leukemia; 10 µM 95.7% | MOLT-4 leukemia; 100 µM 111%
active: SNB-75 CNS; 100 µM -43% | U251 CNS; 100 µM 8.35% | TK-10 renal; 100 µM 2.47%

CCCCCCCCCCCCCCCc1ccc(Cl)c(O)c1Cl (tested in a mixture with another compound)
inactive: HT29 colon; 0.25 µM 43.1% | HT29 colon; 10 µM 88% | SNB-75 CNS; 0.25 µM 36.6% | SNB-75 CNS; 10 µM 94.2% | SNB-19 CNS; 0.25 µM 10.8% | SNB-19 CNS; 10 µM 111% | U251 CNS; 0.25 µM 13% | U251 CNS; 10 µM 92.9% | PC-3 prostate; 0.25 µM 59.5% | PC-3 prostate; 10 µM 90.4% | SK-MEL-5 melanoma; 10 µM unless noted 87.7% | UACC-62 melanoma; 10 µM unless noted 22.8% [0.25 µM] | SK-MEL-28 melanoma; 0.25 µM 51.3% | SK-MEL-28 melanoma; 10 µM 109% | SK-MEL-2 melanoma; 0.25 µM 57.4% | SK-MEL-2 melanoma; 10 µM 88.2% | SN12C renal; 0.25 µM 12.5% | SN12C renal; 10 µM 89.7% | UO-31 renal; 0.25 µM 63.4% | UO-31 renal; 10 µM 93.6% | TK-10 renal; 0.25 µM 68.9% | TK-10 renal; 10 µM 115% | CAKI-1 renal; 0.25 µM 32% | CAKI-1 renal; 10 µM 94.8% | A498 renal; 0.25 µM 43.5% | A498 renal; 10 µM 125% | CCRF-CEM leukemia; 0.25 µM 18.3% | CCRF-CEM leukemia; 10 µM 93% | MOLT-4 leukemia; 10 µM 104%
active: MOLT-4 leukemia; 0.25 µM 4.89%

COc1cc(C(=O)N/N=C/c2ccc(N(C)C)cc2)cc(OC)c1OC
inactive: HCT-15 colon 20% | SNB-75 CNS; 10 µM unless noted 38.4% | SNB-19 CNS; 10 µM unless noted 53.3% | PC-3 prostate; 10 µM unless noted 25.4% | UACC-62 melanoma; 10 µM unless noted 43.1% | LOX IMVI melanoma 20.5% | SK-MEL-28 melanoma; 10 µM unless noted 53.8% | SN12C renal; 10 µM unless noted 41.3% | ACHN renal; 10 µM unless noted 45.1%
active: U251 CNS; 10 µM unless noted 3.96% | SK-MEL-5 melanoma; 10 µM unless noted 7.49% | A498 renal; 10 µM unless noted -3.05% | CCRF-CEM leukemia; 10 µM unless noted 8.58% | MOLT-4 leukemia; 10 µM unless noted -0.126%

Source: PubChem BioAssay (NCI)
